High-throughput results as filed in PubChem BioAssay.
T cruzi growth-1: blocks T. cruzi growth in NIH3T3 culture; T. cruzi beta-gal in NIH3T3, GalScreen luminescence, 90 h; inhibition, % at 8.34 µM; hit rate 5.9% among 77,000;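 active means mean inhibition above about 93%, with at least 55% of replicates each passing it, limit read from the data, passing the limit was not always enough; inconclusive means only one of those two conditions holds; inactive means neither condition holds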
C diff growth: inhibitors of Clostridium difficile growth | Clostridium difficile clinical isolate growth, OD600, 24 h; hits give low values | growth activity, negative = inhibition, % at 16 µg/mL (by protocol) | hit rate 0.25% among 86,000 | AID 1259249;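 active means mean growth activity at or below -80% and every replicate also at or below -80%; inconclusive means mean at or below -80% but some replicate above -80%; inactive means mean growth activity above -80%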;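 further: 0% = DMSO wells and -100% = levofloxacin 16 µg/mL wells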
T cruzi growth-2: Trypanosoma cruzi proliferation inhibition; shares compounds with T cruzi growth-1; T. cruzi beta-gal in NIH3T3, GalScreen luminescence, 90 h; inhibition, % at 8.35 µM; hit rate 72% among 5,600;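 active means mean replicate inhibition above about 95% and at least 55% of replicates individually reaching it, limit read from the data; inconclusive means only one of the two criteria is met; inactive means neither criterion is met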
T cruzi growth-3: Trypanosoma cruzi proliferation inhibition; shares compounds with T cruzi growth-1; T. cruzi beta-gal in NIH3T3, GalScreen luminescence, 90 h; inhibition, % at 2.09 µM; hit rate 21% among 5,600;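 active means mean inhibition above about 95%, with at least 55% of replicates also reaching it, limit read from the data; inconclusive means meets just one of the two conditions; inactive means meets neither condition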;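 further: plate controls were neutral control median for no effect and positive control median for full effect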
NIH3T3 tox: cytotoxicity in mouse NIH/3T3 fibroblasts | shares compounds with T cruzi growth-1 | NIH/3T3 viability, CellTiter-Glo ATP luminescence, 90 h | cytotoxicity (signal decrease), % at 8.35 µM | hit rate 14% among 5,600 | AID 651742;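 active means mean signal decrease across replicates above about 35% based on untreated-well scatter, with enough replicates individually passing, limit read from the data; inconclusive means no rule stated though some were filed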;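 further: 0% = median of neutral control wells and 100% = median of positive control wells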
3T3 cytotox 2: NIH/3T3 (mouse) viability loss; NIH/3T3 viability, CellTiter-Glo ATP luminescence, 90 h; hit rate 56% among 5,600; shares compounds with T cruzi growth-1; inhibition, % at 24.9 µM;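 active means mean loss of cell viability signal at or above a set limit, and enough replicates individually reaching it; inconclusive means meets only the mean limit or only the replicate share; inactive means meets neither condition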;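 further: 0% = median of neutral control wells and 100% = median of positive control wells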
Active calls of the source: *; ? = inconclusive; . = no result given. Many of the other results were omitted from the sample, so hits are more common in it than they were.

SMILES | T cruzi growth-1 | C diff growth | T cruzi growth-2 | T cruzi growth-3 | NIH3T3 tox | 3T3 cytotox 2
Cc1ccc(S(=O)(=O)Nc2ccc3c(c2)C(=O)N([C@H](C)CO)C[C@H](C)[C@@H](CN(C)S(=O)(=O)c2ccccc2)OCCCC[C@H](C)O3)cc1 | 59 | -3 | . | . | . | .
Cc1ccccc1-c1ccccc1[C@H]1[C@@H](CO)N(C(=O)c2cccc(F)c2)[C@H]1C#N | . | 2 | . | . | . | .
O=C(C[C@H]1C[C@@H]2c3cc(NC(=O)Nc4ccc(C(F)(F)F)cc4)ccc3O[C@@H]2[C@@H](CO)O1)NCc1ccc(Cl)cc1 | -14 | . | . | . | . | .
C[C@@H]1CN([C@H](C)CO)C(=O)c2cc(NS(=O)(=O)c3ccc(Cl)cc3)ccc2O[C@@H](C)CCCCO[C@@H]1CN(C)S(=O)(=O)c1ccc(Cl)cc1 | ? | 2 | 100* | 112* | -13 | ?
C[C@@H]1CN([C@@H](C)CO)C(=O)Cc2cc(NC(=O)c3ccncc3)ccc2O[C@@H]1CN(C)S(=O)(=O)c1ccccc1 | . | 4 | . | . | . | .
CCCNC(=O)N1[C@H](CO)[C@H](c2ccc(C3=CCCC3)cc2)[C@@H]1C#N | 27 | -2 | . | . | . | .
N#C[C@@H]1[C@H](c2ccc(C3=CCCCC3)cc2)[C@@H](CO)N1C(=O)NC1CCCCC1 | 92 | 4 | . | . | . | .
C[C@H]1CN([C@@H](C)CO)C(=O)c2cc(NC(=O)Cc3cn(C)c4ccccc34)ccc2O[C@@H]1CN(C)Cc1ccncc1 | ? | -4 | 34 | -25 | 6 | 30*
Cc1ccc(S(=O)(=O)N(C)C[C@@H]2OCCCC[C@H](C)Oc3ccc(NS(=O)(=O)c4ccc(F)cc4)cc3C(=O)N([C@@H](C)CO)C[C@@H]2C)cc1 | 113 | 3 | . | . | . | .
Cc1ccc(-c2cnc3c(c2)C(=O)N([C@H](C)CO)C[C@@H](C)[C@H](CN(C)Cc2ccccc2F)O3)cc1 | 86 | -4 | . | . | . | .
C[C@@H]1CCCCO[C@@H](CN(C)S(=O)(=O)c2ccc(Cl)cc2)[C@H](C)CN([C@@H](C)CO)C(=O)c2cc(NC(=O)C3CCCCC3)ccc2O1 | 106* | -1 | 105* | 58 | 12 | 42*
Cc1ccc(-c2ccc3c(c2)O[C@H](CN(C)Cc2ccc(C(=O)O)cc2)[C@H](C)CN([C@H](C)CO)S3(=O)=O)cc1 | 18 | -2 | . | . | . | .
CN1c2ccc(C#Cc3ccc(F)cc3)cc2[C@@H]2[C@@H](CCN2S(=O)(=O)c2ccccc2F)[C@H]1CO | 80 | -5 | . | . | . | .
C[C@@H]1CN([C@@H](C)CO)C(=O)c2cc(NC(=O)Nc3ccc4c(c3)OCO4)ccc2O[C@@H](C)CCCCO[C@H]1CN(C)C(=O)Cc1ccccc1 | -38 | 2 | . | . | . | .
N#C[C@H]1[C@H](c2ccc(-c3ccccc3)cc2)[C@H](CO)N1C(=O)Cc1ccccc1 | 76 | 2 | . | . | . | .
C[C@@H]1CCCCO[C@@H](CN(C)S(=O)(=O)c2ccc(Cl)cc2)[C@@H](C)CN([C@@H](C)CO)C(=O)c2cc(NC(=O)C3CCCCC3)ccc2O1 | 108* | 1 | 108* | 90 | 6 | ?
C[C@H]1CN([C@@H](C)CO)C(=O)c2cc(C#CC3CCCCC3)cnc2O[C@@H]1CN(C)S(=O)(=O)c1ccccc1 | ? | 1 | 111* | 80 | 13 | 87*
CC(C)CC#Cc1ccc2c(c1)O[C@@H](CN(C)S(=O)(=O)c1cccc(F)c1)[C@@H](C)CN([C@@H](C)CO)S2(=O)=O | 121* | -1 | 91 | 112* | 26 | 105*
CC(C)NC(=O)Nc1ccc2c(c1)C(=O)N([C@H](C)CO)C[C@@H](C)[C@H](CN(C)Cc1ccccc1)OCCCC[C@H](C)O2 | 29 | 2 | . | . | . | .
C[C@@H]1CCCCO[C@@H](CN(C)S(=O)(=O)c2ccc(F)cc2)[C@@H](C)CN([C@H](C)CO)C(=O)c2cc(NC(=O)c3ccncc3)ccc2O1 | -3 | -2 | . | . | . | .
COc1ccccc1CN1CC[C@@H]2[C@H](CO)Nc3ccc(-c4cccc(F)c4)cc3[C@@H]21 | 38 | -3 | . | . | . | .
CC(C)NC(=O)N1CCCCN2[C@H](CO)[C@@H](c3ccc(C#Cc4ccccc4F)cc3)[C@@H]2C1 | 102* | -1 | 108* | 85 | 16 | 105*
CN1C(=O)c2cc(NC(=O)Nc3cccc(Cl)c3)ccc2OC[C@H]2O[C@@H](CC(=O)NCCc3ccncc3)CC[C@H]21 | 6 | 4 | . | . | . | .
CO[C@@H]1CN(C)C(=O)c2cc(NC(=O)C3CC3)ccc2OC[C@H](C)N(C(=O)NC(C)C)C[C@@H]1C | -26 | . | . | . | . | .
Cc1ccc(S(=O)(=O)Nc2ccc3c(c2)C(=O)N([C@@H](C)CO)C[C@H](C)[C@@H](CN(C)Cc2ccc(Cl)c(Cl)c2)O3)cc1 | 92 | 32 | . | . | . | .
SMILES | T cruzi growth-1 | C diff growth | T cruzi growth-2 | T cruzi growth-3 | NIH3T3 tox | 3T3 cytotox 2
COc1ccc(NC(=O)Nc2ccc3c(c2)CC(=O)N([C@H](C)CO)C[C@H](C)[C@H](CN(C)C(=O)Nc2ccc(OC)cc2)O3)cc1 | 23 | -1 | . | . | . | .
OC[C@H]1[C@@H](c2ccc(Br)cc2)[C@@H]2CNCCCCN12 | -9 | -2 | . | . | . | .
C[C@@H]1CN([C@H](C)CO)C(=O)c2cc(C3=CCCC3)cnc2O[C@H]1CN(C)C(=O)c1cccnc1 | -170 | -1 | . | . | . | .
Cn1cnc(CCNC(=O)C[C@@H]2CC[C@H]3[C@@H](COC[C@H](O)CN3C(=O)C3CC3)O2)c1 | 12 | 5 | . | . | . | .
O=C(Cc1ccncc1)N1CC[C@@H]2[C@H]1c1cc(-c3ccccc3F)ccc1N[C@@H]2CO | 118* | -2 | 99* | 27 | -7 | 11
C[C@@H]1CCCCO[C@@H](CN(C)C(=O)NC2CCCCC2)[C@H](C)CN([C@@H](C)CO)C(=O)c2cc(NC(=O)Nc3cccc4ccccc34)ccc2O1 | 82 | -7 | . | . | . | .
CCCN1C[C@H](C)[C@@H](OC)CN(C)C(=O)c2cc(NC(=O)NC3CCCCC3)ccc2OC[C@@H]1C | 95 | . | . | . | . | .
C[C@H](CO)N1C[C@H](C)[C@@H](CN(C)Cc2ccc(Cl)c(Cl)c2)Oc2ccc(NC(=O)C3CC3)cc2CC1=O | 115* | 2 | 105* | 53 | 0 | 6
COCC(=O)Nc1ccc2c(c1)C(=O)N(C)C[C@@H](OC)[C@@H](C)CN(Cc1ccncc1)[C@@H](C)CO2 | 98* | . | 61 | -26 | 6 | 11
C[C@H]1CN([C@@H](C)CO)S(=O)(=O)c2ccc(C#CC3CC3)cc2O[C@H]1CN(C)C(=O)Nc1cc(F)ccc1F | 121* | . | 108* | 83 | 17 | 12
COc1ccc(S(=O)(=O)Nc2ccc3c(c2)C(=O)N([C@@H](C)CO)C[C@H](C)[C@@H](CN(C)S(=O)(=O)c2ccccc2)OCCCC[C@H](C)O3)cc1 | . | -1 | . | . | . | .
CCCNC(=O)N1[C@H](CO)[C@H](c2ccccc2)C12CN(C(=O)CC)C2 | . | 6 | . | . | . | .
C[C@@H]1CCCCO[C@H](CN(C)Cc2ccc(C(F)(F)F)cc2)[C@@H](C)CN([C@@H](C)CO)C(=O)c2cc(NS(=O)(=O)c3cccs3)ccc2O1 | 112* | -3 | 92 | 112* | 1 | 106*
CC(C)NC(=O)N(C)C[C@H]1OCCCC[C@H](C)Oc2ccc(NC(=O)c3ccncc3)cc2C(=O)N([C@@H](C)CO)C[C@@H]1C | 25 | -4 | . | . | . | .
CS(=O)(=O)N1CCCCN2[C@H](C1)[C@H](c1ccc(C3=CCCC3)cc1)[C@@H]2CO | ? | 1 | 60 | 26 | 19 | 9
